Screen size: about 370,000 compounds; about 660 (0.18%) were called active. Cut-off read from the data, not from the text of the source: active = inhibition above about 11%; inactive = the rest. Many of the other results were omitted from the sample, so actives are more common in it than they were.

Inhibition data for 57 molecules are collected here from PubChem BioAssay AID720704 (The Scripps Research Institute Molecular Screening Center, 2013).

For this assay, the target named is 1-phosphatidylinositol 4,5-bisphosphate phosphodiesterase beta-3 (Homo sapiens) (UniProt Q01970). Nature of the assay: human PLC-beta3 inhibitors, primary screen, biochemical, fluorescence (AID 720704).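 Note: 0% = median of compound wells on plate and 100% = full blocker control.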 The conditions noted are these: Purified PLC-beta3, fluorogenic substrate, at 12.2 µM, stronger effect = higher value.
Chain of 1-phosphatidylinositol 4,5-bisphosphate phosphodiesterase beta-3 (Homo sapiens) (Q01970 whole entry, looked up): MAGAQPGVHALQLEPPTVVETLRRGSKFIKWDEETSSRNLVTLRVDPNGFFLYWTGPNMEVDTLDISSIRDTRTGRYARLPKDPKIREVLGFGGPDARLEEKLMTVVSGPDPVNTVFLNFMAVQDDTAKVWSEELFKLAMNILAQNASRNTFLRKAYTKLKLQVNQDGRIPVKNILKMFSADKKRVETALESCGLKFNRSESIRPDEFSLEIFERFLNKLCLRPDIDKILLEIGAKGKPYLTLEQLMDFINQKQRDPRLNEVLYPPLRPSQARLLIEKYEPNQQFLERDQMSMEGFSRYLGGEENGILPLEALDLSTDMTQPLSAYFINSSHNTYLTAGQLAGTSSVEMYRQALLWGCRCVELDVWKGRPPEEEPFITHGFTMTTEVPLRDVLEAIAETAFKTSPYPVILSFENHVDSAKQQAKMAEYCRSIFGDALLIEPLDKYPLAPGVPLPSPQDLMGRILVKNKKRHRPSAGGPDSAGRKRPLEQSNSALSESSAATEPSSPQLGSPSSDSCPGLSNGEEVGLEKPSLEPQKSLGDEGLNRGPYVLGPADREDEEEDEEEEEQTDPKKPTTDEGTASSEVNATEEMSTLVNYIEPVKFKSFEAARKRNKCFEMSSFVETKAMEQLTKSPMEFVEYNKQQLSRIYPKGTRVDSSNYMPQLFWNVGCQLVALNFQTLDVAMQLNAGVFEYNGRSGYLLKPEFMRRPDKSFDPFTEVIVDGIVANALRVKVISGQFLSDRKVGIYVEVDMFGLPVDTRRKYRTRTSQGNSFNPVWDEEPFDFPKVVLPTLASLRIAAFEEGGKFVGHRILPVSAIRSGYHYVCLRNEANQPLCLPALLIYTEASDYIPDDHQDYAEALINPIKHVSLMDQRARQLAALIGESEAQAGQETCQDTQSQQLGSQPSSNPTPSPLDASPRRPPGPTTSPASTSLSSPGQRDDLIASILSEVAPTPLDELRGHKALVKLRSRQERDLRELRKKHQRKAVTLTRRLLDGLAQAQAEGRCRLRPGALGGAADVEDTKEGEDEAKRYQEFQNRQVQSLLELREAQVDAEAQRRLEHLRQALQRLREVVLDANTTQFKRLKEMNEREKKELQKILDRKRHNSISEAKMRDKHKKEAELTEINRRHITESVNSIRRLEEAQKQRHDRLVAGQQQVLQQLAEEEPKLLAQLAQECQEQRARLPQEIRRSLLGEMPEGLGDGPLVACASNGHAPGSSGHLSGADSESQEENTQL
As for `CCOC(=O)c1cc2ccccc2n1CC(=O)c1ccccc1`, the inhibition was -2.72% (inactive). For the molecule `Cc1ccc(S(=O)(=O)N2CCC(C(=O)OCC(=O)N(C)c3ccccc3)CC2)cc1C`, the inhibition is -0.47% (inactive). The result for `Cc1cc(NC(=O)COn2nnc3ccccc32)no1` reads 10.7% (active). The result for `O=[N+]([O-])c1cc([N+](=O)[O-])c2cccnc2c1O` reads -4.85% (inactive); that for `O=C1NCC(Nc2ccccc2)C(=O)N1` (configuration not stated), 1.2% (inactive); that for `CCN(C(=O)COc1cccnc1[N+](=O)[O-])C1CCS(=O)(=O)C1` (configuration not stated), 3.82% (inactive).

Turning to `CC1=C(C(=O)N2CCOCC2)CC(CC(=O)NCc2cccc3ccccc23)C(=O)N1CCC1=CCCCC1` (configuration not stated), the inhibition is 3.78% (inactive). Under `Cc1cc(NS(=O)(=O)c2ccc(NC(=O)CSc3nnc(SCc4ccc(F)cc4)s3)cc2)nc(C)n1` stands -3.29% (inactive); under `CCC1CCCCN1C(=O)CSc1nc2c(c(=O)n1C)SC(C)C2` (configuration not stated), -1.75% (inactive); under `COc1ccc(NC(=O)CCC(=O)N2CCN(S(=O)(=O)c3ccc(C)cc3)CC2)c(OC)c1`, -5.05% (inactive). Regarding `Cc1nc2ccccc2nc1CC(O)(c1ccccc1)c1ccccc1`, the inhibition is 11.5% (active). In the case of `CC[C@]12c3[nH]c4ccc(Cl)cc4c3CCN1C(=O)[C@@H](CC(=O)NCCCOC)C[C@@H]2C(=O)N1CCN(C(=O)C2CC2)CC1`, the inhibition is -4.01% (inactive). Under `COc1ccccc1/C=N\Nc1cc(C)nc(-n2nc(C)cc2C)n1` stands 11.2% (active); under `O=C1CCN(Cc2ccccc2)CCN1[C@H](CSc1ccccc1)c1ccccc1`, -6.78% (inactive).

As for `CCCCNC(=O)C1CCCNC1=O` (configuration not stated), the inhibition was 1.97% (inactive). Regarding `O=c1ccc2c(-c3ccccc3S(=O)(=O)O)c3ccc(O)c(O)c3oc-2c1O`, the inhibition is 11.7% (active). Take `O=C(CN1CCN(C(=O)C2CCCO2)CC1)Nc1c(Cl)cccc1Cl` (configuration not stated): the inhibition is -2.62% (inactive).

Consider `CC1(C)CN(CCc2ccccc2)C(=O)[C@H]1CC(=O)Nc1ccc(Br)cc1`, for which the inhibition is 1.65% (inactive). In the case of `O=C(Nc1c(C(=O)N2CCCCC2)cnn1-c1ccccc1)c1ccco1`, the inhibition is 2.51% (inactive). For the molecule `CCOc1ccc(OCC)c(NC(=O)CSc2nnc(Cn3cnc4ccccc43)n2C)c1`, the inhibition is 12.1% (active).

Take `Cc1cc(NC(=O)COC(=O)c2ccc(F)c(S(=O)(=O)N3CCOCC3)c2)no1`: the inhibition is 11.6% (active). For the molecule `Cc1c(C)c2ccc(OCC(=O)N3CCN(c4cccc(Cl)c4)CC3)cc2oc1=O`, the inhibition is -8.02% (inactive).

On to `CC1Cc2ccccc2N1C(=O)Cn1cnc2ccccc2c1=O` (configuration not stated), for which the inhibition was -1.51% (inactive). The result for `Cc1cc2nc(SCCN3CCOCC3)[nH]c2cc1C` reads 10.8% (active). The result for `CC1(C(=O)NCc2ccco2)Cc2c(-c3ccc4c(c3)OCO4)ccnc2O1` (configuration not stated) reads -9.86% (inactive); that for `CC1=CC(=O)C=CC1(C)C(Cl)(Cl)Cl` (configuration not stated), 0.48% (inactive). Regarding `Cc1cc(C)c(NC(=O)CSc2nc3ccncc3[nH]2)c(C)c1`, the inhibition was -1.6% (inactive). The result for `COc1ccc(C(=O)O)cc1S(=O)(=O)NCc1cccnc1` reads -3.06% (inactive); that for `CCNC(=S)N1CCC(c2nc3cc(C)c(C)cc3[nH]2)CC1`, 0.08% (inactive); that for `COC(=O)C1=C(N)Oc2cc(C)oc(=O)c2C1c1cccnc1` (configuration not stated), -0.05% (inactive). The result for `CCOC(=O)c1cnc(SCc2nc(N)nc(Nc3ccc(OC)cc3)n2)nc1N` reads 0.61% (inactive). `Cc1cc(C(=O)N2CCC(C(=O)O)CC2)c(C(F)(F)F)o1`: the inhibition was -3.87% (inactive).

`O=S(=O)(O)c1cc2onnc2c2ccccc12`: the inhibition is -11.7% (inactive).

As for `COc1ccc(C(=O)NC2CC2)cc1OC1CCN(Cc2ccc(SC)cc2)CC1`, the inhibition is -5.08% (inactive). For the molecule `Cc1cccc(C)c1NC(=O)C1CCCN1C(=O)OC(C)(C)C` (configuration not stated), the inhibition is 0.37% (inactive). For the molecule `Cc1ccc(/C=N/NC(=O)CSc2nc3ccccc3o2)cc1`, the inhibition is 11.3% (active). The result for `O=C1NC(=O)C(CCc2ccccc2)(c2ccccc2)N1` (configuration not stated) reads 2.82% (inactive); that for `CCN1C(=O)CS/C1=N\c1nccs1`, 0.11% (inactive).

As for `O=C1NC2(CCCCC2)N=C1c1ccccc1`, the inhibition was 10% (inactive). The result for `Oc1c(CN2CCCC2)cc(COCc2ccccc2)c2cccnc12` reads 16.5% (active); that for `CCOC(=O)[C@H]1CCC[C@@H](NS(=O)(=O)c2ccc(NC(C)=O)cc2)C1`, -1.08% (inactive). Under `Cc1ccc(C2CC(c3cccc(NS(C)(=O)=O)c3)=NN2S(C)(=O)=O)cc1` (configuration not stated) stands 0.24% (inactive). The result for `COCCNc1ccc(-c2n[nH]c(=O)c3ccccc23)cc1[N+](=O)[O-]` reads -3.71% (inactive). `Cc1nnc(SCc2ccc(C(=O)c3ccc(Cl)cc3)o2)n1-c1ccccc1`: the inhibition was 0.27% (inactive). In the case of `COC(=O)C1CC2=C(CC(C)(C)CC2=O)N(c2ccccc2)C1=O` (configuration not stated), the inhibition was -3.14% (inactive).

On to `Cc1ccc(C)c(NC(=O)C2CCCN2C(=O)OC(C)(C)C)c1` (configuration not stated), for which the inhibition was 5.04% (inactive).

In the case of `COc1cc(OC)c(-n2cc(-c3ccc(Cl)cc3)[nH]c2=O)cc1Cl`, the inhibition is 1.76% (inactive).

Turning to `CC(=O)c1c(C)[nH]c(C(=O)N2CCN(S(=O)(=O)c3ccc(F)c(F)c3)CC2)c1C`, the inhibition is -2.62% (inactive). For `O=C(C(=O)N1CCN(c2ccccc2)CC1)c1ccc2c(c1)OCO2`, the inhibition is -0.14% (inactive).

For the molecule `COc1ccc(S(=O)(=O)N2CCC(C(=O)OCC(=O)c3ccccc3)CC2)cc1[N+](=O)[O-]`, the inhibition was 10.8% (active). The result for `NC(=O)c1nnsc1-c1ccc(-c2snnc2C(N)=O)cc1` reads -6.22% (inactive); that for `CSCCC(NC(=O)COc1ccccc1)C(=O)N1CCN(c2cccc(C(F)(F)F)c2)CC1` (configuration not stated), -10.1% (inactive). The result for `Cc1nc2nc(COc3ccccc3)[nH]n2c(=O)c1C` reads 2.74% (inactive); that for `CCOC(=O)c1cccc(NC(=O)CCc2nnc3ccc(N4CCOCC4)nn23)c1`, -10.3% (inactive); that for `C=CCn1c(SCc2ccc(Cl)c(Cl)c2)nnc1C(CO)NC(=O)c1ccc(OC)cc1` (configuration not stated), 4.74% (inactive). For the molecule `Cc1cc(C(=O)OC(C)C(=O)Nc2cccc(S(=O)(=O)N3CCOCC3)c2)c(C)o1` (configuration not stated), the inhibition is 2.02% (inactive).

For the molecule `Fc1ccc(CNCc2ccc(Br)cc2)cc1`, the inhibition was 1.89% (inactive).

As a reminder, the inhibition is the relative decrease from the control value, in per cent.
